An excerpt weighted towards active compounds, which were near 1.2% of everything screened.
PfHsp40 rescue – rescue of PfHsp40-mediated yeast toxicity; growth rescue, % at 12.5 µM; 340,000 tested, 0.68% active; S. cerevisiae expressing PfHsp40, growth rescue, ATP luminescence; in the data active = growth rescue above about 28%, passing the limit was not always enough;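 also: yeast W303a lacking pdr1 and pdr3 grown in galactose medium; growth measured after three days at 30 °C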
PrP UTR inh – inhibition of PrP 5' UTR reporter expression; cell-based PrP 5' UTR mRNA reporter, plate reader; inhibition, % (concentration not given with the values); 340,000 tested, 0.35% active; in the data active = inhibition above about 52%; also: 0 = median of the neutral control wells
ugtP null kill – growth inhibition of S. aureus ugtP deletion strain | 330,000 tested, 0.54% active | growth inhibition, % (no concentration beside the values) | S. aureus RN4220 ugtP deletion, OD600 growth, 16 h; in the data active = growth inhibition above about 68%;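 also: plate controls were untreated wells for no effect and antibiotic for full effect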
RN4220 kill – kills Staphylococcus aureus RN4220; inhibition, % (no concentration beside the values); S. aureus RN4220 growth, OD600, 16 h; 330,000 tested, 0.33% active; in the data active = inhibition above about 85%;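 also: plate controls were untreated cells for no effect and reference antibiotic for full effect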
TcdB GH inh – inhibitors of Clostridioides difficile toxin B glycohydrolase | TcdB glycohydrolase enzymatic assay, plate reader | P18177 | 350,000 tested, 0.24% active | inhibition, % at 9.99 µM | AID 652162; in the data active = inhibition above about 10%
Active calls of the source: *; u = inconclusive; x = not tested or not shown; ! = a repeat was not active.

SMILES	PfHsp40 rescue	PrP UTR inh	ugtP null kill	RN4220 kill	TcdB GH inh
C[C@@H]1CN([C@H](C)CO)S(=O)(=O)c2ccc(-c3ccncc3)cc2O[C@@H]1CN(C)Cc1ccc(Oc2ccccc2)cc1	x	x	x	x	11*
Cc1ccc(S(=O)(=O)Oc2ccccc2C=NO)cc1	x	x	4	12	x
N#CC(=NNc1cccc(C(F)(F)F)c1)C(=O)c1ccsc1	x	x	97*	100*	x
CCCCN1C(N)=NCC1Cc1ccc(O)cc1 (stereo not drawn)	x	x	-2	-1	x
COc1cc(-c2ccc3c(=O)c4ccccc4sc3c2)cc(OC)c1OC	0	-26	-12	12	-1
CCOC(=O)C1CCN(C2CC(=O)N(c3cccc(Cl)c3)C2=O)CC1 (stereo not drawn)	176*	-18	-1	3	0
O=C(C[C@@H]1CC[C@H]2[C@@H](COC[C@H](O)CN2C(=O)c2ccccn2)O1)NC1CCC1	x	x	x	x	17*
C[C@H]1CN([C@@H](C)CO)S(=O)(=O)c2ccc(-c3ccncc3)cc2O[C@@H]1CN(C)Cc1ccccc1	x	x	x	x	4
COc1ccc(/C=C/c2cc(-c3ccc(C)cc3)o[n+]2C)cc1	1	-1	100*	96*	x
CCC[n+]1c(C)sc2c3c(ccc21)CCCC3	0	-10	95*	97*	x
Nc1ccccc1O	60*	-16	-5	9	x
CCn1c(Nc2ccccc2Cl)nc2ccccc21	0	-17	29	4	1
CCc1ccc(-n2cc(-c3ccc([N+](=O)[O-])cc3)[nH]c2=S)cc1	-2	-7	1	3	0
COc1cc(CO)cc(-c2cc(CO)cc(OC)c2OC)c1OC	2	-17	0	6	x
Cc1nc2scc(-c3ccco3)c2c(=O)n1N=CN(C)C	x	x	-2	4	x
CCNc1nc(NC(C)C)nc(N(n2cnnc2)S(=O)(=O)c2ccc(C)cc2)n1	1	4	90*	76	1
O=C(COC(=O)c1cnc(Cl)c(Cl)c1)NCCC1=CCCCC1	30*	-1	8	3	3
Cc1ccc(C(=O)c2coc3ccc(O)c(Cl)c23)cc1	0	-84	11	5	x
Nc1nc(-c2ccccc2)c(-c2ccccc2)s1	-1	-20	35	-1	x
CC(C)(C)c1cc(NCCCn2ccnc2)n2ncc(-c3ccc(Cl)cc3)c2n1	70*	-64	63	41	x
Nc1ncnc2nn(C3OC(CO)C(O)C3O)nc12 (stereo not drawn)	x	x	x	x	3
NC(=O)COC(=O)c1ccc(S(=O)(=O)N2CCCCCC2)cc1	-1	-16	-2	-14	x
CCOC(=O)Nc1ccc2c(c1)C(=NO)c1ccccc1-2	207*	-138	x	x	4
CC1CN(C(=O)CCC(=O)NCc2ccc(F)cc2)c2ccccc2S1 (stereo not drawn)	1	3	-1	5	3
O=C(Oc1cc(=O)oc2c1c(=O)n1c3c(cccc23)CC1)c1ccccc1	0	-23	82*	34	2
SMILES	PfHsp40 rescue	PrP UTR inh	ugtP null kill	RN4220 kill	TcdB GH inh
CCOc1ccccc1N(C(=O)c1ccccc1Cl)C1=NC(C)(C)CS1	0	9	5	9	1
O=C(C[C@@H]1C[C@@H]2c3cc(NC(=O)C4CCC4)ccc3O[C@@H]2[C@@H](CO)O1)NC1CCCCC1	x	x	x	x	0
Cc1ccc(-c2nc3c(Cl)cc(Cl)cc3c(=O)n2O)cc1	u	-5	99*	99*	-1
Clc1ccc(-c2csc(NN=Cc3ccc4c(c3)OCO4)n2)cc1	x	x	40	0	x
COc1ccc(-c2cc3nc(-c4ccccc4)cc(N4CCN(C(C)=O)CC4)n3n2)cc1	x	x	x	x	-10
O=C(NCc1cccc(Cl)c1)C1Cc2c(-c3cccc(F)c3)ccnc2O1 (stereo not drawn)	x	x	x	x	2
CCN(CC)C1CC(=O)N(c2cccc(Cl)c2)C1=O (stereo not drawn)	79*	-8	16	5	0
CCC(=O)Nc1c2c(nn1-c1ccc(C)cc1C)CSC2	48*	-21	-3	3	x
NCC[C@@H]1CC[C@@H](NC(=O)NC2CCCCC2)[C@H](CO)O1	x	x	x	x	1

Bioassay records deposited in PubChem by several laboratories.
